Laboratory results published in the OligoGym collection.

Biological target: LGALS7B
Experiment: pooled miR-30 sensor sort-seq; sequence = guide strand
Conditions: shRNA
Note: reference of the scale not given here.

Sequence	sensor-assay potency score (higher = more potent)
TGAAGCCGTCGTCTGACGCGAT	-0.633
TGCTGTTGAAGACCACCTCCGA	-0.584
TTGCTGTTGAAGACCACCTCCG	-0.31
TTACATGGAACCTGCTGGCATT	-1.13
TTGGGAGGAACCAAGCCGCGAA	-0.897
ATGATGAGCACCTCGAAGGGCT	-0.649
TTTACATGGAACCTGCTGGCAT	-0.552

Biological target: LHCGR
Experiment: as above
Conditions: shRNA

Sequence	sensor-assay potency score (higher = more potent)
TTATTTGATCCAGTGAAGCCAT	-0.633
TAACTCAGCACATTTGTAGTGT	0.247
TATAGTTTGAGTGTTACAGATT	-0.877
TTGGTAGCCATTAATTCTGGGT	-0.032
TCCATTGTGCATCTTCTCCAGA	-0.921
TTTGGTGGAAGAAATATCCAAG	-0.193
TAAGCTGAAAAATCTTTCCTTC	0.265
TTGACAAATGTTTCTCTTGATG	-1.44
TAGTCGAGTGAGACCGGCCGTG	-0.508
TTCACTTTCCTTACTGTGCTTT	0.168
TTACTGTGCTTTCACATTGTTT	-1.55
TAATCGCAGCTTTTGGTCCAGG	-1.08

Biological target: LHFPL3
Experiment: as above
Conditions: shRNA

Sequence	sensor-assay potency score (higher = more potent)
TATCTTGTACACAGTGGCCGTG	-0.302
TTAGCTTGTGTTCATTCTCAGG	-1.28
TAATCCATGATCACATCTCTTT	-0.691
TAGCCTATAATATTACACGTGA	-0.577
TACATGTTAACTCTAGAGCATT	-1.25
TTTACTTCATCTGAGTCCCAGC	-0.606
TTAAACAGAACACAGACTTGGT	0.0174
TTTTACTTCATCTGAGTCCCAG	0.0126
ATATCTTGTACACAGTGGCCGT	-1.29
TACTTGTCTGTCTTTTCTCCAC	-0.0892
TAAAATAGGAATGTGGTCCTAA	0.497
TTAGTTGTTAACTACTTCCAGA	-0.755

Biological target: LHFPL4
Experiment: as above
Conditions: shRNA

Sequence	sensor-assay potency score (higher = more potent)
AGATCTTGTAGACCGTAGCCGT	-1.61
TGGATGAAGACCACCACGTTGA	-0.905
TAGTGCTCGTGGTAGAGCTTGG	-0.315
AAGTCGGTGAAGGAGCCCCGGC	-1.53
AAGAGCTGCATCCAGGCGCAGA	-1.19
TAGACCGTAGCCGTGTTGCAGA	-0.559
AAATCTTTGTTCTCCGGCTTGA	-0.165
TTGTAGACCGTAGCCGTGTTGC	-0.989
